# PubChem BioAssay AID1626 (SRMLSC, 2009)
# About 2,000 (0.91%) of roughly 220,000 compounds were called active. Inconclusive results (about 2%) are left out. Rule as the data show it: inconclusive = inhibition above about 80% without an active follow-up result; inactive = below that; test concentration not stated here. Only a sample is shown. Results with a measured potency or affinity are listed apart.
# Assay: M. tuberculosis H37Rv growth inhibitors, H37Rv strain (AID 1626);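 also: bacteria incubated seven days before Alamar blue readout; 0% = bacteria only wells and 100% = bacteria with antibiotic wells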
# Conditions: stronger effect = higher value, concentration not given here
row,Compound,inhibition
1,CCOc1ccc(-c2nn(-c3ccccc3)cc2/C=C2\SC(=S)N(Cc3ccco3)C2=O)cc1,-2.18% (inactive)
2,COc1ccccc1C1=NC(c2ccc(C)cc2)N=C1C (configuration not stated),7.88% (inactive)
3,COc1ccc(N2C(=O)C3NN=C(C(=O)OCc4ccccc4)C3C2=O)cc1 (configuration not stated),1.18% (inactive)
4,Cc1cccc(NC(=S)N(CCN(C)C)Cc2cc3cccc(C)c3[nH]c2=O)c1,12.2% (inactive)
5,CSC1=NC(C)(C)C=C(/C=C/c2ccc(Cl)cc2)N1,-4.38% (inactive)
6,Cc1c(C(=O)N2CCN(C)CC2)oc2ccc(S(=O)(=O)N3CCOCC3)cc12,-4.68% (inactive)
7,Cc1cc(C(=O)NC(C)c2ccncc2)no1 (configuration not stated),-9.57% (inactive)
8,CCn1c2c(c(C)cc1=O)C(=O)CC(C)(C)C2,-1.17% (inactive)
9,CC(=O)c1ccc(N2Cc3ccccc3C3(CCOCC3)C2=N)cc1,-1.43% (inactive)
10,COc1ccccc1CC(=O)NC1CCCc2ccccc21 (configuration not stated),1.93% (inactive)
11,Cc1cc(Nc2ccc3c(c2)OCCO3)n2nc(C)nc2n1,1.27% (inactive)
12,CCOC(=O)C(=O)Nc1ccccc1C(=O)OCC,-3.74% (inactive)
13,CCOC(=O)C1=Nc2ccccc2/C1=C\c1c(O)n(C)c(=O)n(C)c1=O,-4.93% (inactive)
14,CC(=O)Nc1cc(C(F)(F)F)ccc1OCC1CCCO1 (configuration not stated),4.74% (inactive)
15,COc1cccc(-c2cc(C(F)(F)F)n3nc(C(=O)N4CCCCC4c4cccnc4)cc3n2)c1 (configuration not stated),-1.53% (inactive)
16,Cc1ccc(-c2cc(C(F)(F)F)n3ncc(C(=O)N4CCCCC4c4cccnc4)c3n2)cc1 (configuration not stated),9.06% (inactive)
17,CCN1CCN(C(=S)Nc2ccsc2C(=O)OC)CC1,2.48% (inactive)
18,COc1ccc(CCNC(=O)COC(=O)COc2ccc(C#N)cc2)cc1,3.53% (inactive)
19,Cc1ccc(Cc2cnc(NC(=O)c3ccco3)s2)cc1,-0.28% (inactive)
20,O=C(Nc1nnc(CCc2ccccc2)s1)c1cccs1,-0.19% (inactive)
21,O=C(Nc1nnc(Cc2ccc(Cl)cc2)s1)c1cccs1,-8% (inactive)
22,O=C(Nc1nnc(Cc2ccccc2)s1)c1cccs1,-2.7% (inactive)
23,CCOC(=O)c1oc2cccc(O)c2c1CN1CCOCC1,1.91% (inactive)
24,CC(=N/O)/C(=N\O)c1ccc(C)o1,5.71% (inactive)
25,O=C1CC(N2CCN(Cc3ccc4c(c3)OCO4)CC2)C(=O)N1c1cccc2ccccc12 (configuration not stated),-7.76% (inactive)

row,Compound,inhibition
1,CCOC(=O)c1c(NC(=O)COC(=O)c2cc(OC)c(OC)cc2[N+](=O)[O-])sc(C)c1C,0.78% (inactive)
2,O=C(Nc1ccc(Cl)cc1)N1CCCC1,1.26% (inactive)
3,O=C(Nc1cccc(Cl)c1)N1CCCC1,-2.82% (inactive)
4,N#Cc1c(-c2ccc(Cl)cc2Cl)nc2n(c1=O)CCS2,-1.19% (inactive)
5,O=C(Cn1cnc2c(nnn2-c2ccccc2)c1=O)N1CCOCC1,3.36% (inactive)
6,CCOc1ccc(-n2c(C)nc3c(cnn3-c3ccc(Cl)cc3)c2=O)cc1,-1.94% (inactive)
7,Cc1ccccc1OCC(=O)Nc1ccc(N2CCN(S(C)(=O)=O)CC2)cc1,-6.69% (inactive)
8,Cc1ccc(OCC(=O)Nc2ccc(N3CCN(C(=O)c4ccc(C)cc4)CC3)cc2)cc1,-3.04% (inactive)
9,CCOC(=O)N1CCN(c2cc(C)nc3nc(C)nn23)CC1,-2.69% (inactive)
10,COc1cccc(NC(=O)CSc2nnc(C)s2)c1,-3.98% (inactive)
11,CCSCc1nnc(SCC(=O)Nc2ccc(OC)cc2)n1C,7.37% (inactive)
12,CSc1cccc(NC(=O)CSc2ccc(C)cc2)c1,52.9% (inactive)
13,CCSCc1nnc(SCC(=O)Nc2cccc(C(C)=O)c2)n1C,-4.22% (inactive)
14,Nn1c(CN2CCCCC2)nc2ccccc2c1=O,4.4% (inactive)
15,Cc1csc(NC(=O)CS(=O)(=O)c2ccccc2)n1,-3.27% (inactive)
16,O=C(OCC(=O)N1CCCCCC1)c1ccc([N+](=O)[O-])cc1Cl,20.3% (inactive)
17,OC(COc1ccc(OCc2ccccc2)cc1)CN1CCCCC1 (configuration not stated),3.57% (inactive)
18,Cc1ccccc1OCc1nnc(SCC(=O)NCc2ccco2)n1C,-6.74% (inactive)
19,Cc1ccc(S(=O)(=O)NC(CC(C)C)C(=O)Nc2nccs2)cc1 (configuration not stated),-11.9% (inactive)
20,COc1ccc(CCNCC(O)Cn2ccc3ccccc32)cc1OC (configuration not stated),-9.67% (inactive)
21,COc1ccccc1NCC(O)Cn1c2ccccc2c2ccccc21 (configuration not stated),2.53% (inactive)
22,CC(C)N(Cc1cc2ccccc2[nH]c1=O)C(=O)c1cccnc1,-8.2% (inactive)
23,COc1ccc(S(=O)(=O)N2C(=O)/C(=C3\SC(N)=NC3=O)c3ccccc32)cc1,-3.28% (inactive)
24,CCCCOc1ccc(-c2nc(/C=N/c3nccs3)c(O)o2)cc1,25.4% (inactive)
25,COc1ccc2nc(/N=C/c3c(C)[nH]n(-c4ccc(C)cc4)c3=O)sc2c1,33% (inactive)

row,Compound,inhibition
1,Oc1oc(-c2ccccc2)nc1/C=N/c1nccs1,-8.45% (inactive)
2,COc1ccc2nc(/N=C/c3c(C)[nH]n(-c4ccc(C)cc4C)c3=O)sc2c1,6.1% (inactive)
3,Cc1ccccc1CN1CCN(c2ccc(Cl)cc2)CC1,6.57% (inactive)
4,N/C(=N\OS(=O)(=O)c1ccc(Cl)cc1)c1cccnc1,-1.48% (inactive)
5,COCc1nn2c(N)c(C#N)cnc2c1-c1ccccc1,4.73% (inactive)
6,Cc1nn2c(N)c(C#N)cnc2c1-c1ccccc1,-6.08% (inactive)
7,O=C(NCCc1c[nH]c2ccccc12)c1cnccn1,2.35% (inactive)
8,O=[N+]([O-])c1ccc(C(O)C(CO)NC(=S)Nc2ccccc2)cc1 (configuration not stated),-0.74% (inactive)
9,Cc1ccc(NC(=S)NC(CO)C(O)c2ccc([N+](=O)[O-])cc2)cc1 (configuration not stated),-9.71% (inactive)
10,CCn1c(-c2ccccc2)c(C(=O)CCl)c2ccccc21,76.1% (inactive)
11,Cn1cc(C(N)=O)c2ccccc21,-2.82% (inactive)
12,Cn1c(-c2ccccc2)c(C(=O)CC#N)c2ccccc21,7.31% (inactive)
13,Cn1cc(C(=O)Cc2ccccc2)c2ccccc21,0.26% (inactive)
14,Cc1ccc(-c2ccc(NC(=O)C3C4C=CC(C4)C3C(=O)O)cc2)o1 (configuration not stated),66.8% (inactive)
15,COCCCN(CCC#N)C(=O)c1c(-c2c(Cl)cccc2Cl)noc1C,-10.4% (inactive)
16,Cc1cc([N+](=O)[O-])ccc1NC(=O)c1cccc(NC(=O)C(C)C)c1,10.8% (inactive)
17,COc1cc(NC(=O)c2ccc([N+](=O)[O-])cc2)ccc1NC(=O)C(C)C,2.5% (inactive)
18,COc1ccc(NC(=O)CCSc2nnc(C)s2)cc1,-0.89% (inactive)
19,CC(=O)Nc1ccc(S(=O)(=O)N2CCCC(C(=O)O)C2)cc1 (configuration not stated),0.58% (inactive)
20,Fc1ccc(Oc2nc(-c3ccccc3)nnc2C(F)(F)F)cc1,-3.97% (inactive)
21,FC(F)(F)c1cccc(Oc2nc(-c3ccccc3)nnc2C(F)(F)F)c1,8.03% (inactive)
22,FC(F)(F)c1nnc(-c2ccccc2)nc1N1CCCC1,-1.21% (inactive)
23,Cc1ccc(Sc2nc(-c3ccccc3)nnc2C(F)(F)F)cc1,13.4% (inactive)
24,CNc1nc(-c2ccccc2)nnc1C(F)(F)F,-2.77% (inactive)
25,FC(F)(F)c1nnc(-c2ccccc2)nc1Sc1ccc(Cl)cc1,36.4% (inactive)

row,Compound,inhibition
1,COC(=O)CC/C(O)=C1/C(=N)CC(C)(C)CC1=O,-9.88% (inactive)
2,CC1CCN(CCCNC(=O)COc2cc(=O)n(C)c3ccccc23)CC1,-0.28% (inactive)
3,O=C(CCn1c(=O)c2sccc2n(CC(=O)OCc2ccccc2)c1=O)NCc1ccccc1,-4.57% (inactive)
4,CC(=O)N(C1=C(N2CCOCC2)C(=O)c2ccccc2C1=O)c1ccc(C(=O)O)cc1,-1.19% (inactive)
5,CC(=O)N(Cc1ccc(F)cc1)C1=C(NCCc2ccccc2)C(=O)c2ccccc2C1=O,16.5% (inactive)
6,CCC(=O)N(C1=C(NC)C(=O)c2ccccc2C1=O)C(C)C,2.12% (inactive)
7,CCC(=O)N(C1=C(NC(C)C)C(=O)c2ccccc2C1=O)C(C)C,3.87% (inactive)
8,CCNC(=O)/C=C1\NC(C)(C)Cc2c1ccc1ccccc21,-3.91% (inactive)
9,O=C1OCCC1Sc1nc2ccccc2s1 (configuration not stated),6.97% (inactive)
10,O=C(CN1CCN(Cc2ccccc2Cl)C1=O)NCc1ccccn1,1.55% (inactive)
11,O=C(NCC1CCCO1)C(c1ccc(F)cc1)N(Cc1ccc(F)cc1)C(=O)Cn1nnc(-c2cccs2)n1 (configuration not stated),-8.2% (inactive)
12,O=C(NCCc1nc2ccccc2[nH]1)/C(=C/c1ccc2c(c1)OCO2)NC(=O)c1ccccc1Cl,2.62% (inactive)
13,O=C(NCCc1nc2ccccc2[nH]1)/C(=C/c1ccc2c(c1)OCO2)NC(=O)c1ccccc1,1.83% (inactive)
14,Nc1nc(N)nc(-c2ccccn2)n1,-3.41% (inactive)
15,Cc1n[nH]c(C)c1Cc1c(F)cccc1Cl,-0.71% (inactive)
16,CC(NCc1ccc(Cl)cc1Cl)C(O)c1ccccc1 (configuration not stated),5.99% (inactive)
17,CC1CCCN(S(=O)(=O)c2ccc3c(c2)CCN3C(=O)C2CCC2)C1 (configuration not stated),5.83% (inactive)
18,ONC(=Nc1ccc(Cl)cc1)c1ccc(Cl)cc1,-13.7% (inactive)
19,Cc1ccc(C(c2c(C)nn(-c3ccccc3)c2N)c2c(C)nn(-c3ccccc3)c2N)cc1,6.99% (inactive)
20,Cc1nn(-c2ccccc2)c(N)c1C(c1ccccc1)c1c(C)nn(-c2ccccc2)c1N,9.35% (inactive)
21,C#CCNC(=O)C1CCN(c2cc(C)nc(-c3ccccc3)n2)CC1,-0.44% (inactive)
22,CCOC(=O)c1cc([N+](=O)[O-])sc1NC(=O)c1ccc(S(=O)(=O)N2CC3(C)CC2CC(C)(C)C3)cc1 (configuration not stated),-0.55% (inactive)
